# The supplement of paper PMC10127200
# Where a name gives a salt, the structure may show the parent alone.
# Test system: 786-O
# Assay: Euclidean distance of Cell Painting phenotypic profile (signed KS, 77 features) to DMSO centroid (dimensionless distance); 5 or 10 uM (library dependent); higher = stronger phenotypic change vs DMSO (phenoactivity)
# Details: 48 h
# Method in brief: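 Five cancer lines, together with a healthy fibroblast line, received library compounds for 48 h at a library-dependent 10 or 5 uM and 0.1% DMSO final. Harmony then derived 77 features from confocal 20X images (9 fields/well) of the stained cells, scoring each as a signed Kolmogorov-Smirnov statistic against same-plate vehicle wells. After plate-position correction, correlation weighting and replicate averaging at the top dose, phenoactivity was taken as each profile's Euclidean distance to the median vehicle profile.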
row,SMILES,Euclidean distance
1,CN1CCC(OC(c2ccccc2)c2ccccc2)CC1 [Diphenylpyraline hydrochloride],0.93
2,COc1cc2ncnc(Nc3cccc(Cl)c3)c2cc1OC [AG-1478 (Tyrphostin AG-1478)],1.39
3,NS(=O)(=O)c1cc2c(cc1Cl)N=C(CSCc1ccccc1)NS2(=O)=O [Benzthiazide],1.33
4,CCN(CC)CCNC(=O)c1ccc(N)cc1 [Procainamide HCl],0.693
5,CCC(C)(C)c1ccc(CC(C)CN2C[C@@H](C)O[C@@H](C)C2)cc1 (stereo not given in full) [Amorolfine HCl],0.719
6,C[C@H]1COc2c(N3CCN(C)CC3)c(F)cc3c(=O)c(C(=O)O)cn1c23 [Levofloxacin hydrate],1.06
7,O=C(Nc1ccc(S(=O)(=O)Nc2ccccc2Cl)c(Cl)c1)c1ccccn1,0.876
8,O=S(=O)(O)CCS [Mesna],0.758
9,CCCCOC(=O)c1ccc(N)cc1 [Butamben],1.09
10,CC(C)NCC(O)COc1ccc(CCOCC2CC2)cc1 (stereo not given) [Betaxolol],0.891
11,Cc1ccc(Nc2nccc(N(C)c3ccc4c(C)n(C)nc4c3)n2)cc1S(N)(=O)=O [Pazopanib],2.13
12,C[C@@H]1O[C@@H](Oc2c(-c3ccc(O)c(O)c3)oc3cc(O)cc(O)c3c2=O)[C@H](O)[C@H](O)[C@H]1O [Quercitrin],1.05
13,Cc1c(F)cccc1NC(=O)Nc1ccc(Cl)c(S(=O)(=O)[C@H]2CCCNC2)c1O,1.18
14,CC(O)c1cc(C(=O)N[C@@H](C)Cn2ccc(-c3ccc(C#N)c(Cl)c3)n2)n[nH]1 (stereo not given in full) [Darolutamide (ODM-201)],0.846
15,COc1ccc(-c2nc(N3CCOCC3)c3sc(CN(C)c4ncc(C(=O)NO)cn4)cc3n2)cn1,3.46
16,COc1cc2nc(N3CCN(C(=O)C4COc5ccccc5O4)CC3)nc(N)c2cc1OC (stereo not given) [Doxazosin],1.52
17,CS(=O)(=O)c1ccc([C@@H](O)[C@@H](CO)NC(=O)C(Cl)Cl)cc1 [Thiamphenicol],1.41
18,CNC[C@@H](O)c1ccc(O)c(O)c1 [L-Adrenaline],1.4
19,Cc1cc(OCCCS(C)(=O)=O)cc(C)c1-c1cccc(COc2ccc3c(c2)OC[C@H]3CC(=O)O)c1,1.05
20,Nc1nnc(-c2cccc(Cl)c2Cl)c(N)n1 [Lamotrigine],0.851

row,SMILES,Euclidean distance
1,O=C1Nc2ccc(CN3C(=O)CSC3=O)cc2/C1=C/c1cc(CN2CCOCC2)c[nH]1,1.07
2,CN(C/C=C/C#CC(C)(C)C)Cc1cccc2ccccc12 [Terbinafine],1.56
3,CC(C)=CCC/C(C)=C/CC/C(C)=C/CCC(=O)OC/C=C(\C)CCC=C(C)C [Gefarnate],0.868
4,CNC(=O)[C@H](Cc1c[nH]c2ccccc12)NC(=O)[C@@H](CC(=O)NO)CC(C)C [Ilomastat (GM6001. Galardin)],1.02
5,CCOC(=O)Nc1ccc(NCc2ccc(F)cc2)nc1N [Flupirtine maleate],1.54
6,C=CCNC(N)=S [Allylthiourea],1.12
7,OCc1cc(C(O)CNCCCCCCOCCCCc2ccccc2)ccc1O (stereo not given) [Salmeterol],1.56
8,CC[C@@H]1/C=C(\C)C[C@H](C)C[C@H](OC)[C@H]2O[C@@](O)(C(=O)C(=O)N3CCCC[C@H]3C(=O)O[C@H](/C(C)=C/[C@@H]3CC[C@@H](O)[C@H](OC)C3)[C@H](C)[C@@H](O)CC1=O)[C@H](C)C[C@@H]2OC [Ascomycin (FK520)],1.06
9,O=C(O)c1cccnc1 [Nicotinic Acid],1.53
10,CCc1nc2c(C)cc(N3CCN(CC(=O)N4CC(O)C4)CC3)cn2c1N(C)c1nc(-c2ccc(F)cc2)c(C#N)s1 [Ziritaxestat (GLPG1690)],1.57
11,Cn1cnc(N)c2ncnc1-2 [3-Methyladenine],1.21
12,CCCN(CCc1cccs1)[C@H]1CCc2c(O)cccc2C1 [Rotigotine],0.962
13,CC(C)C[C@H](NC(=O)CNC(=O)c1cc(Cl)ccc1Cl)B1OC(=O)C(CC(=O)O)(CC(=O)O)O1,4.77
14,CCOC(=O)C1=C(COCCN)NC(C)=C(C(=O)OC)C1c1ccccc1Cl (stereo not given) [Amlodipine Besylate],1.08
15,CC(=O)N1C[C@H](O)C[C@H]1C(=O)O [Oxaceprol],0.691
16,Nc1nc(O)c2ncn(CCC(CO)CO)c2n1 [Penciclovir],0.815
17,C[C@]12C[C@H](O)[C@H]3[C@@H](CCC4=CC(=O)CC[C@@]43C)[C@@H]1CC[C@@H]2C(=O)CO [Corticosterone],1
18,Cc1ccc(S(=O)(=O)OCC(=O)Nc2ccc(C(=O)O)c(O)c2)cc1,1.33
19,COc1ccccc1[C@H](Cn1c(=O)n(C(C)(C)C(=O)O)c(=O)c2c(C)c(-c3ncco3)sc21)OC1CCOCC1 [Firsocostat (GS-0976)],0.952
20,CN1CCN2c3ccccc3Cc3ccccc3C2C1 (stereo not given) [Mianserin HCl],2.29
